Compounds with a hit are over-represented: about 0.88% of the library has one in this group of screens.
Akt phos inh = blocks phosphorylation of Akt. 0.32% of 360,000 active. Neuro2A IGF-stimulated pAkt S473 HTRF, 20 min; hits give low values. activity change, % for hits at 50 µM; in the data active means activity change below about -80%; inconclusive means mostly about -51% to -80%; further: on the % scale 0 is the no-effect control and ±100 the full control effect
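Neuro2A cells in DMEM with 0.5% FBS, overnight at 37 deg C, given compound at single 50 µM final, then IGF (6 nM final) for 20 min at 37 deg C. Lysed; phospho-Akt Ser473 by HTRF after 24 h, 665/615 ratio.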
Six1-Eya2 inh = blocks human Six1 binding to Eya2 | AlphaScreen GST-Six1/His-Eya2 binding, biochemical; hits give low values | activity change, % (test concentration not listed) | 0.56% of 360,000 active | AID 651725; in the data active means activity change below about -65%; inconclusive means mostly about -30% to -63%; further: on the % scale 0 is the no-effect control and ±100 the full control effect
Target sequence (O00167 whole entry, looked up): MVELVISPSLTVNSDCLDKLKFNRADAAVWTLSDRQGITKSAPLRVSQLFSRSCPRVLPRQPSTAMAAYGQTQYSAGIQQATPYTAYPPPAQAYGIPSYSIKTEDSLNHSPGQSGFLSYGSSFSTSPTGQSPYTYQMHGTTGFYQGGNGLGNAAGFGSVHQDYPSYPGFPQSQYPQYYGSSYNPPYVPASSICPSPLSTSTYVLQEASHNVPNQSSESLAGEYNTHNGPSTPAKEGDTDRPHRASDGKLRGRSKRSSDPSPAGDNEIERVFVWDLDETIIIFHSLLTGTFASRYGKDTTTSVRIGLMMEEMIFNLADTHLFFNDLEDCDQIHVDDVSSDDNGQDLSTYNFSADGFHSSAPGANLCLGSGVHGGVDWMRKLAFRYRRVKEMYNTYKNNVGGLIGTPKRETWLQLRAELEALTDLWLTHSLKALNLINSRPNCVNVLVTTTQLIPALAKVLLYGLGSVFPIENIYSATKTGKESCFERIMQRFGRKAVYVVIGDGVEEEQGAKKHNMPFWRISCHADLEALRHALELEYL
Target sequence (Q15475 whole entry, looked up): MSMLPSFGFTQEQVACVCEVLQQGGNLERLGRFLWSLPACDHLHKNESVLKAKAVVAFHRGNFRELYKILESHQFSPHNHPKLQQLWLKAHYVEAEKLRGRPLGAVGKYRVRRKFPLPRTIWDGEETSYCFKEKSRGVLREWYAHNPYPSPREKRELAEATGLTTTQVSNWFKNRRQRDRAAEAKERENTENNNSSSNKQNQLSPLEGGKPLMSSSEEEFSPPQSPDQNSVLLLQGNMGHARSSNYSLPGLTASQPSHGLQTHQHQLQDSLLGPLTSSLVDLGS
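Homogeneous AlphaScreen proximity assay pairing GST-Six1 with His-tagged Eya2 (added as 5X mix: 250 nM and 500 nM) in 50 mM Tris pH 8.0, 300 mM NaCl, 1 mM TCEP. Glutathione donor and nickel acceptor beads; 1 h, 37 °C, dark.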
RGS4 inh = inhibitors of human regulator of G protein signaling 4. Transcreener GDP fluorescence polarization, RGS4-accelerated GTP hydrolysis. Potency, µM (doses to about 114 µM), inactives show at the highest dose activity change, negative = inhibition, hits mostly inhibitors. 0.039% of 390,000 active. AID 504845; further: potency means the concentration at half of the fitted maximal effect; on the % scale 0 is the no-effect control and ±100 the full control effect; nearly all actives have a fitted effect of over 75% in size
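MLSMR compounds (23 nl, pin-transferred) preincubated 10 min at room temperature with a 500nM (2x) first reagent, then RGS4 at 900nM (2x) plus Transcreener GDP mix added; fluorescence polarization (620/688 nm) read before and after 90 min at 30 °C.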
Glioma ERSR ind = inducers of ER stress response in human glioma cells | Potency, µM, inactives show top-dose activation, hits mostly activators | 0.02% of 420,000 active | U87-MG GRP78 promoter luciferase reporter, 16 h | AID 602332; further: potency means the concentration at half of the fitted maximal effect; series mostly up to about 76 µM; % of control where 0% means no effect; nearly all actives have a fitted effect of over 35% in size
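Stably transfected U87-MG glioma cells carrying a GRP78-based luciferase sensor; 16 h compound incubation. Luminescence end-point read 10 min after Bright-Glo addition at room temperature.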
CtBP-E1A inh = CtBP/E1A binding inhibition; AlphaScreen GST-E1A/His-CtBP binding, 1536-well; hits give low values; activity change, % (test concentration not listed); 0.49% of 340,000 active; in the data active means activity change below about -65%; inconclusive means mostly about -30% to -63%; further: on the % scale 0 is the no-effect control and ±100 the full control effect
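Steps: dispense buffer (Tris pH 8.0, NaCl 300 mM, TCEP 1 mM, BSA, Tween 20); add 5X protein mix (GST-E1A, His-CtBP, 125 nM each); pin 23 nL compound; 2 h at 37 °C, dark; add 5X beads (50 ug/mL); 1 h; read.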
Starred values were filed as active, the others as inactive; [ ] = another dose, or the depositor's remark. Unless noted, the call rests on the fitted dose curve; in most records, active means well fitted curve in the direction sought with a large enough effect; inconclusive means small, poorly fitted or top-dose-only effect, or another doubt; inactive means no such curve, though single readings can be large; an effect the other way counts as inactive or inconclusive.

How did COCCCNC(=S)N/N=C/c1cccc(OC)c1O do in these assays?
Akt phos inh: inactive; Six1-Eya2 inh: -90*; RGS4 inh: -7%; Glioma ERSR ind: -1%; CtBP-E1A inh: -92*

Results for COc1ccc2c(c1)CCc1c-2n[nH]c1C(=O)O ?
Akt phos inh: -111%*; Six1-Eya2 inh: 5; RGS4 inh: 14%; Glioma ERSR ind: -5%; CtBP-E1A inh: 0

How did O=C(COc1ccc(F)cc1)N/N=C/c1cccc2cccnc12 do in these assays?
Akt phos inh: inactive; Six1-Eya2 inh: inconclusive; RGS4 inh: -29%; Glioma ERSR ind: -1%; CtBP-E1A inh: -86*

Results for COc1cc(=O)n2c(c1C(=O)NC(C)c1ccco1)CCN(Cc1ccccc1Cl)CC2 (stereo not given) ?
Glioma ERSR ind: -3%

How did O=C1NCCCC1C(=O)N/N=C/c1cc([N+](=O)[O-])ccc1O (stereo not given) do in these assays?
Akt phos inh: inactive; Six1-Eya2 inh: -69*; RGS4 inh: 22%; Glioma ERSR ind: -7%; CtBP-E1A inh: -96*

What do the screens show for `Nc1nc2nn(-c3ccccc3)nc2c(=O)[nH]1`?
Akt phos inh: inactive; Six1-Eya2 inh: inconclusive; RGS4 inh: -15%; Glioma ERSR ind: -1%

How did CSc1ccc(/C=N/Nc2nc(C)cc(=O)[nH]2)cc1 do in these assays?
Akt phos inh: inactive; Six1-Eya2 inh: -18; RGS4 inh: -10%; Glioma ERSR ind: -2%; CtBP-E1A inh: inconclusive

What do the screens show for `O=c1[nH][nH]cc1C=Nc1ccccc1O`?
Akt phos inh: inactive; Six1-Eya2 inh: -77*; RGS4 inh: -26%; Glioma ERSR ind: -6%; CtBP-E1A inh: -83*

Results for COc1ccccc1Oc1c(C)oc2c(CN3CCN(CCO)CC3)c(O)ccc2c1=O ?
Akt phos inh: inactive; Six1-Eya2 inh: 3; RGS4 inh: 3%; Glioma ERSR ind: -5%; CtBP-E1A inh: 1

Results for Cc1cc(C)c(C(=O)CC2(O)C(=O)Nc3ccccc32)cc1C (stereo not given) ?
Akt phos inh: -116%*; Six1-Eya2 inh: 2; RGS4 inh: 24%; Glioma ERSR ind: -3%; CtBP-E1A inh: 1

What do the screens show for `Oc1ccccc1N=N/C(=N/Nc1ccccc1O)c1ccccc1`?
Akt phos inh: inactive; Six1-Eya2 inh: -2; RGS4 inh: -2%; Glioma ERSR ind: 0%; CtBP-E1A inh: -1

How did O=C(Cn1nnc(-c2ccccc2)n1)N=Nc1c(O)[nH]c2ccccc12 do in these assays?
Akt phos inh: -105%*; Six1-Eya2 inh: 3; RGS4 inh: -1%; Glioma ERSR ind: -3%; CtBP-E1A inh: -8

How did CCCCC/C=C\C/C=C\CCCCCCCC(N)=O do in these assays?
RGS4 inh: 24µM*; Glioma ERSR ind: -3%

Results for CCC(=O)NC(c1cccs1)c1cc(Cl)c2cccnc2c1O (stereo not given) ?
Akt phos inh: inactive; Six1-Eya2 inh: -89*; RGS4 inh: -8%; Glioma ERSR ind: -2%

What do the screens show for `Cc1cc(C)cc(NC(=O)C2CC23CCN(Cc2ccc4ncccc4c2)CC3)c1` (stereo not given)?
Glioma ERSR ind: -1%

What do the screens show for `O=C(Cn1cnc([N+](=O)[O-])n1)N/N=C/c1ccc(O)cc1O`?
Akt phos inh: inactive; Six1-Eya2 inh: -92*; RGS4 inh: -15%; Glioma ERSR ind: -4%; CtBP-E1A inh: -96*

What do the screens show for `CCCn1nc(C(=O)Nc2nc(-c3ccccn3)cs2)c2ccccc2c1=O`?
Akt phos inh: inactive; Six1-Eya2 inh: -77*; RGS4 inh: -17%; Glioma ERSR ind: -3%; CtBP-E1A inh: -86*

What do the screens show for `CCC(=O)NC(c1ccc(Cl)cc1Cl)c1ccc2cccnc2c1O` (stereo not given)?
Akt phos inh: inactive; Six1-Eya2 inh: -80*; RGS4 inh: 21%; Glioma ERSR ind: -6%; CtBP-E1A inh: inconclusive

Results for CCCN(CCC)C(=O)c1ccc2c(c1)OCO2 ?
Akt phos inh: inactive; Six1-Eya2 inh: 18; RGS4 inh: -13%; Glioma ERSR ind: -5%; CtBP-E1A inh: -1

How did Cc1ccc(OCC(=O)N/N=C/c2cn(C)c3ccccc23)cc1 do in these assays?
Akt phos inh: inactive; Six1-Eya2 inh: 0; RGS4 inh: 5%; Glioma ERSR ind: -3%; CtBP-E1A inh: 6

How did Brc1ccc(OCc2nc(-c3ccccn3)n[nH]2)cc1 do in these assays?
Akt phos inh: inactive; Six1-Eya2 inh: -91*; RGS4 inh: -7%; Glioma ERSR ind: 3%; CtBP-E1A inh: -93*

What do the screens show for `Cc1ccc(C(=O)N/C(=C\c2ccco2)C(=O)NCCCn2ccnc2)cc1C`?
Akt phos inh: inactive; Six1-Eya2 inh: -81*; RGS4 inh: 4%; Glioma ERSR ind: -4%; CtBP-E1A inh: 7

What do the screens show for `Clc1cccc[n+]1CCCCCC[n+]1ccccc1Cl`?
Glioma ERSR ind: -2%

Results for CCC(=O)NC(c1cc(Cl)c2cccnc2c1O)C1CC1 (stereo not given) ?
RGS4 inh: -16%; Glioma ERSR ind: -4%

What do the screens show for `COc1cccc(/C=N/NC(=S)Nc2cccc(C(=O)O)c2)c1O`?
Akt phos inh: inactive; Six1-Eya2 inh: -92*; RGS4 inh: -23%[11.4 µM]; Glioma ERSR ind: -13%; CtBP-E1A inh: -91*

Results for O=C(CSc1ccc2nnc(-c3ccccn3)n2n1)Nc1nccs1 ?
Akt phos inh: inactive; Six1-Eya2 inh: -81*; RGS4 inh: 6%; Glioma ERSR ind: -4%; CtBP-E1A inh: -88*

Results for Cc1cccc(C)c1NC(=O)COC(=O)c1cccc2c1C(=O)c1ccccc1C2=O ?
Akt phos inh: inactive; Six1-Eya2 inh: 2; RGS4 inh: -16%; Glioma ERSR ind: -2%; CtBP-E1A inh: -1

What do the screens show for `O=C(O)c1ccccc1-c1c2cc(Br)c(=O)c(Br)c-2oc2c(Br)c(O)c(Br)cc12`?
Glioma ERSR ind: -4%

Screening results: PubChem, National Center for Advancing Translational Sciences (NCATS)
